Bioassay records: PubChem, Buhrlage Lab, Dana-Farber Cancer Institute and Novartis Institutes for BioMedical Research (Cambridge, Mass)
USP28 inh = blocks human USP28 ubiquitin-rhodamine cleavage. 47,000 tested, 3% active. purified USP28, Ub-rhodamine cleavage fluorescence, 30 min. Q96RU2. AID 1645857. inhibition, % at 25 µM
USP17 inh = blocks human USP17 ubiquitin-rhodamine cleavage. purified USP17, Ub-rhodamine cleavage fluorescence, 3 h. AID 1645855. A8MUK1. inhibition, % at 50 µM. 47,000 tested, 6.5% active
Target sequence (A8MUK1 whole entry, looked up): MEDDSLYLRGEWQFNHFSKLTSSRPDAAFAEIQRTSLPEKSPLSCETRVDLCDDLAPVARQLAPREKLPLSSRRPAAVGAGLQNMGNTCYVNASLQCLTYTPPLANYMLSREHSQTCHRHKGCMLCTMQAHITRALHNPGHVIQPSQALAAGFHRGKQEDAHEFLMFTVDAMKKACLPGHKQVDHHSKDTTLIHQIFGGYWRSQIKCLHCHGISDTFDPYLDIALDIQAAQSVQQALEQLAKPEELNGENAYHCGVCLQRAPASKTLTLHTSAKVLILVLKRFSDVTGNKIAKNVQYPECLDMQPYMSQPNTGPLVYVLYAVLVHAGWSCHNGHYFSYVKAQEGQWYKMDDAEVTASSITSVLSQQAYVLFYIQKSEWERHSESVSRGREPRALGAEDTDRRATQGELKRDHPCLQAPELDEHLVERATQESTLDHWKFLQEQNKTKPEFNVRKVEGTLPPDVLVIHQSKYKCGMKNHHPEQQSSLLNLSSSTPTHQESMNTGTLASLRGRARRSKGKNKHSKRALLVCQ
USP30 block = human USP30 deubiquitinase inhibition | Q70CQ3 | inhibition, % at 25 µM | purified USP30, Ub-rhodamine cleavage fluorescence | 47,000 tested, 5.3% active
OTUD3 inh = inhibitors of human OTUD3 deubiquitinase | 47,000 tested, 0.7% active | purified OTUD3, Ub-rhodamine fluorescence, 2 h | Q5T2D3 | inhibition, % at 25 µM
Hits are given with their value; . = inactive; / = no result given. This is a sample that favours compounds with a hit; in the whole collection about 12% have one here. No stated cut-off is given here; in the data, active means inhibition above about 30%; inactive means the rest.

SMILES	USP28 inh	USP17 inh	USP30 block	OTUD3 inh
Cn1cc(-c2cnc(-c3cccc(F)c3)nc2)cc1C(=O)NCc1cccnc1	.	51	.	.
CCc1nc2c(NS(=O)(=O)c3ccc(F)cc3)cccn2n1	.	.	.	.
Cc1ccc(NC(=O)C2CCN(S(C)(=O)=O)c3cc(C)ccc3O2)cc1 (stereo not drawn)	.	.	.	.
COc1ccccc1OCC(=O)N1CCC(c2nc3ccccc3cc2C(N)=O)CC1	.	.	34	.
COc1ccc(OC)c(NC(=O)CN2c3ccccc3S(=O)(=O)c3ccccc32)c1	.	.	.	.
COc1ccc(C(=O)Nc2ccc3c(c2)CN(C(=O)c2ccco2)CC3)c(OC)c1OC	.	.	.	.
COc1cccc(S(=O)(=O)N2CCn3nc(C(C)(C)C)cc3C2)c1	.	.	79	.
Cc1ccc(-c2nc3ccccc3c(=O)n2CN2CCOCC2)cc1	.	.	.	.
O=C(NCc1csc(-c2ccccc2)n1)c1cc(F)cc2c1OCOC2	.	33.0	.	.
O=C(NCc1ccco1)Nc1nc2c(s1)CN(Cc1ccccc1)C2=O	.	.	.	.
Cn1cc2cccc(NC(=O)c3ccc(F)cc3)c2n1	.	86.6	.	.
Cc1nc(SCc2ccc(C(=O)O)cc2)nc2c1CCCC2	.	.	.	.
Cc1ccc2oc3c(c(=O)c2c1)C(c1cccc(OCc2ccccc2)c1)N(c1cc(C)on1)C3=O (stereo not drawn)	.	.	.	.
CC(C)CCNc1ncnc2c1sc1nc(N3CCOCC3)c3c(c12)CC(C)(C)OC3	.	.	.	.
Cc1nc2sc(C(=O)Nc3ccccc3Br)c(N)c2c(C)c1C	33	46	51	.
O=C1C[C@@H]2O[C@H](CNC(=O)[C@@H]3CN(CCN3C(=O)C3CCOCC3)C(=O)[C@@H]3C[C@@H](CN3Cc3ccc(OC(F)(F)F)cc3)N1)[C@@H](O)[C@H]2O	.	.	.	.
c1ccc(CCNc2nc3ccccc3s2)cc1	35	.	.	.
CCc1ccc(N2CC(c3nnc(NC(=O)Cc4ccc(C)cc4)s3)CC2=O)cc1 (stereo not drawn)	.	49.6	32.7	.
O=S(=O)(Nc1cccc(-c2nnc(Cc3ccc4c(c3)OCO4)o2)c1)c1ccccc1	32	.	.	.
O=C(c1cccc(-c2noc(-c3ccc(F)cc3)n2)c1)N1CCCC1	.	.	.	.
Cc1cccc(Nc2cccc(C3CN(C(=O)c4cn(C)nc4C)CCO3)n2)n1 (stereo not drawn)	.	.	.	.
O=C(Nc1ccccc1)C(C(=O)Nc1ccccc1)c1ccccc1	.	.	31	.
CCn1c(CNc2ccc(C)cc2)nnc1SCC(=O)Nc1ccccc1F	.	.	.	.
Cc1ccc(-c2nc3ncccc3o2)cc1NC(=O)COc1ccc([N+](=O)[O-])cc1	.	40	.	.
COc1ccccc1-c1nc2c3c(C)c(C)n(Cc4cccnc4)c3ncn2n1	51	.	.	.
SMILES	USP28 inh	USP17 inh	USP30 block	OTUD3 inh
Cc1cc2nc(NCCCc3ccccc3)c3ccccc3n2n1	.	.	.	.
O=C(Nc1ccc(CN2CCOCC2)cc1)c1cc2cc(Br)ccc2o1	46.6	.	.	.
CC(=O)N1CCc2cc(S(=O)(=O)NCCC(=O)Nc3cccc(C)c3C)ccc21	.	34	64	.
Cc1ccc2cc3c(nc2c1)N(S(=O)(=O)c1ccccc1)CC3	.	.	.	.
O=C(CCCC(=O)c1ccccc1)Nc1ccc(F)cc1	.	56	.	.
O=C(COc1cc([N+](=O)[O-])cc2cccnc12)NCCC1=CCCCC1	.	86	37	.
Cc1ccc2nc(NC(=O)c3ccccc3Cl)[nH]c(=O)c2c1	.	46	.	.
CC(C)CNC(=O)N1CCc2nc(C(=O)N3CCCC3)sc2CC1	.	.	.	.
Cc1ccc(CSc2nnc(C3CCNCC3)o2)cc1	32.4	.	.	.
Clc1cccc(COc2ccc(-n3cnnn3)cc2)c1	49	.	.	.
Cc1ccccc1NC(=O)c1cc2c(CO)cnc(C)c2oc1=Nc1cccc(F)c1	.	.	.	.
COc1cc(NC(=O)COC(=O)Cn2cnc3ccccc32)cc(OC)c1	51	.	.	.
O=C(Cc1ccc(F)cc1)Nc1ccc(N2CCOCC2)cc1	.	.	.	.
CCC(C)c1ccc(O[C@@H]2O[C@@H]3COC(c4ccccc4)O[C@H]3[C@H](O)[C@H]2NC(C)=O)cc1 (stereo partly drawn)	34.0	40.4	81.5	.
COc1cccc(C(=O)NCC(c2cccc3ccccc23)N2CCOCC2)c1 (stereo not drawn)	.	/	.	.
COc1ccccc1CNC(=O)Cc1cc(-c2ccc(Cl)cc2)on1	.	.	.	.
Cc1ccc(C)c(OCCOCCN2CCNCC2)c1C	.	.	.	.
O=C(CCCn1c(=O)c2ccccc2n(Cc2ccc(F)cc2)c1=O)NCc1ccco1	.	.	.	.
COc1ccc(CNc2ncnc3sccc23)cc1OC	.	.	.	.
O=C(N[C@@H]1C[C@@H](Oc2cccnc2)[C@H](O)[C@H]1N1CCCCC1)c1cccnc1	.	.	.	.
O=C(OCCOc1ccccc1)c1ccc(-c2ccccc2)cc1	.	.	.	.
Nc1ncnc(N2CC(=O)N(CCc3ccccc3)C(=O)C2)c1[N+](=O)[O-]	.	.	.	.
O=C(NCc1ccccc1Cl)c1cccc(N2C(=O)CCS2(=O)=O)c1	.	.	.	.
COc1ccc(/C=C/C(=O)N2CCc3ccccc32)cc1S(=O)(=O)N1CCOCC1	.	.	.	53.9
O=S(=O)(c1ccc(-c2ccc(Cl)cc2Cl)cc1)C1CCNCC1	44	.	45	.
SMILES	USP28 inh	USP17 inh	USP30 block	OTUD3 inh
O=C(CC(c1ccco1)n1cccc1)Nc1ccc2c(c1)OCO2 (stereo not drawn)	/	.	/	.
CN(C)c1cnc(-n2cc(NC(=O)c3ccc(F)cc3)cn2)nc1	.	.	.	.
O=[N+]([O-])c1ccc(N2CCc3nc(-c4ccccn4)ncc3C2)cc1	.	70.4	77.3	.
CN(C(=O)COc1ccc(-n2cnnn2)cc1)C(c1ccccc1)c1ccccc1	.	.	36	.
Cc1ccc(-c2ccc(N3CCOCC3)nn2)cc1S(=O)(=O)N1CCOCC1	.	/	.	.
Cc1ccccc1C(=O)N1CCC2(CC1)OCCN2S(=O)(=O)c1ccccc1	.	.	.	.
Nc1nc(-c2cc([N+](=O)[O-])cs2)cs1	.	.	.	.
CC(C)n1nnc2cc(S(=O)(=O)N3CCCC(C(=O)NCCc4ccco4)C3)ccc21 (stereo not drawn)	.	42	.	.
COc1ccc(CC(=O)NCc2ccc3[nH]c(C)cc3c2)cc1	.	56.3	.	.
Cc1ccc(NC(=O)c2ccc(C)c(C)c2)cc1C	39.5	.	.	.
